# Results as given in the supplement of paper PMC10849652.
# About 8,800 targets were measured; listed, in parts, are those with a hit and a random draw of the rest. About 0.5% of all pairs of compound and target were hits. A number with no mark means an inactive call.
# Assays:
# Experiment in all cases: log2 fold change, soluble protein after heating vs DMSO (PISA); higher = thermal stabilisation; K562 lysate, 10 uM; active = over 0.2 and 3.5 SD of the protein, either way, in both replicates (recomputed)
# [1] = compound: C#Cc1cccc(Nc2ncnc3cc(OCCOC)c(OCCOC)cc23)c1 [erlotinib]
# Summary of the method: (§1)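 Soluble protein was defined as the supernatant remaining after 21,000xg for 90 min, following pooling of heated aliquots and adjustment to 0.5% NP-40 at 4°C. Before that, crude K562 extract at 1 mg/mL protein in PBS pH 7.4 with 1 mM MgCl2 was treated with 10 μM compound for 30 min and heated for 3 min across 48°C-58°C. Quantification used TMTpro 16plex LC-MS/MS with channel sums equalised, and values are log-two fold changes in thermal stability relative to solvent controls from duplicates.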
# [2] = compound: C/C(=N\NC(=O)C1=CC(=CC=C1)S(=O)(=O)N2CCOCC2)/C3=C(C=CC(=C3)Cl)O
# Summary of the method: as §1
# [3] = compound: C1=CC(=CC=C1C2=NC3=C(N2)C=C(C=C3)C(=O)N)OC4=CC=C(C=C4)Cl
# Summary of the method: as §1
# [4] = compound: C1=CC2=C(C=CC(=C2)/C=C\3/C(=O)NC(=NCC4=CC=CS4)S3)N=C1
# Summary of the method: as §1
# [5] = compound: C1=CC2=NC=CN=C2C=C1/C=C/3\C(=O)NC(=O)S3
# Summary of the method: as §1
# [6] = compound: C1=CC=C(C=C1)C2=NC(=C(N2)C3=CC=NC=C3)C4=CC(=C(C=C4)Cl)O
# Summary of the method: as §1
# [7] = compound: C1=CC=C2C(=C1)C3=NNC4=CC=CC(=C43)C2=O
# Summary of the method: as §1
# [8] = compound: C1CCN(C1)C(=O)NC2=CC=CC(=C2)NC3=NC=C(C(=N3)NCCC4=CN=CN4)Br
# Summary of the method: as §1
# [9] = compound: C1CN(CCC1(CC2=CC=C(C=C2)Cl)N)C3=NC=NC4=C3C=CN4
# Summary of the method: as §1
# [10] = compound: C1COCCN1CCN2C3=CC=CC=C3N=C2NC(=O)C4=CC(=CC=C4)[N+](=O)[O-] [IRAK-1-4 Inhibitor I]
# Summary of the method: as §1
# UniProt Q5T0N5, sequence (Q5T0N5 whole entry, looked up): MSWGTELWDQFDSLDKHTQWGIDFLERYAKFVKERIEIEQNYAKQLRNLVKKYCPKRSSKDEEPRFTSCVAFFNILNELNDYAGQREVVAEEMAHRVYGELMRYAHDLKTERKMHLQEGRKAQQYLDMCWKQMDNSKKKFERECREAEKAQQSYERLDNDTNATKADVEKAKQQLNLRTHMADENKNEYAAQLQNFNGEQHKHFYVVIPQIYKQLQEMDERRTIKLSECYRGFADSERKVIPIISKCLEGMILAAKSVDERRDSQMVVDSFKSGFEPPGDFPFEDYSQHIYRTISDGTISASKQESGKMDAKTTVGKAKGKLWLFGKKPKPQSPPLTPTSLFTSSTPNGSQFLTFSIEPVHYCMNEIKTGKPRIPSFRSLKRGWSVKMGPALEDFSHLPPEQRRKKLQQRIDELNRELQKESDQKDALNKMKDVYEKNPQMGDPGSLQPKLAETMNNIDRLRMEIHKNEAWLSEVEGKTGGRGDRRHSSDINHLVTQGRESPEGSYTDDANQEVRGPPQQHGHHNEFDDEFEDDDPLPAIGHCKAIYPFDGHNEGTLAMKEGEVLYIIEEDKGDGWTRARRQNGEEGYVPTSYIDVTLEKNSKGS
# UniProt Q9NYY8, sequence (Q9NYY8 whole entry, looked up): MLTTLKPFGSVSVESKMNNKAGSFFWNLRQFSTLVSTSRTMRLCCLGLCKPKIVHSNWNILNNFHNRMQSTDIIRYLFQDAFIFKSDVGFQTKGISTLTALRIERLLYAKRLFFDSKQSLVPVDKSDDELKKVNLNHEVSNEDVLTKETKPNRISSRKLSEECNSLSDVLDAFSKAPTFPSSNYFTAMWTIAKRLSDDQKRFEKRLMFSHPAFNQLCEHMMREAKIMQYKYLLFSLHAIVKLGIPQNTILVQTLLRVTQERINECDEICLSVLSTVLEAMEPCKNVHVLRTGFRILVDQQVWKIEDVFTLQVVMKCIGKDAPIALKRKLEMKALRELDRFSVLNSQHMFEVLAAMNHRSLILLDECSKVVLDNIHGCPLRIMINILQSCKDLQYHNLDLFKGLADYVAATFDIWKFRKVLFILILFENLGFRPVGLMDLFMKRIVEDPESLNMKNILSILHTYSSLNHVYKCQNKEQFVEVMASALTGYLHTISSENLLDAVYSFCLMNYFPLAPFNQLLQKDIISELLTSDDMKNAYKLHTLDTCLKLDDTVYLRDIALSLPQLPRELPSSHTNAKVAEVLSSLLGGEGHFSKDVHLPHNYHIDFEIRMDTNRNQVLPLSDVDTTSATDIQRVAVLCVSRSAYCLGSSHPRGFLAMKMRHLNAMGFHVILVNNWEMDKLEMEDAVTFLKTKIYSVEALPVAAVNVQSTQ
# UniProt Q8NFF5, sequence (Q8NFF5 whole entry, looked up): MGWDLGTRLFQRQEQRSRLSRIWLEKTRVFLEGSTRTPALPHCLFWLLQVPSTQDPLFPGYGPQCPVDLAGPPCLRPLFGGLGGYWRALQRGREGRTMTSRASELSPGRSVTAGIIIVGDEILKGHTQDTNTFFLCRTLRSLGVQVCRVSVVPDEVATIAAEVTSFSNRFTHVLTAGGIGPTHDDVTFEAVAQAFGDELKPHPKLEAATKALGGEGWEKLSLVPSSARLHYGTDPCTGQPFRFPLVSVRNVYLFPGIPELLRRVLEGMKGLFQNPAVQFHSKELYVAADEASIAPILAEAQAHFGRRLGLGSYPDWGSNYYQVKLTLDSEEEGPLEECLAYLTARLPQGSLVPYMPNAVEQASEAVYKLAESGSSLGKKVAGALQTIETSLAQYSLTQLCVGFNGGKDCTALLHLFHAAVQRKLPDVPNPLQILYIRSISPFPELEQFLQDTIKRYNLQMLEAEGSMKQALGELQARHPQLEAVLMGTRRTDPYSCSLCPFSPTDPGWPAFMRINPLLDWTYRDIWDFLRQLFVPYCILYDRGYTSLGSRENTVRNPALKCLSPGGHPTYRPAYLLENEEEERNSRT
# UniProt Q96PY5, sequence (Q96PY5 whole entry, looked up): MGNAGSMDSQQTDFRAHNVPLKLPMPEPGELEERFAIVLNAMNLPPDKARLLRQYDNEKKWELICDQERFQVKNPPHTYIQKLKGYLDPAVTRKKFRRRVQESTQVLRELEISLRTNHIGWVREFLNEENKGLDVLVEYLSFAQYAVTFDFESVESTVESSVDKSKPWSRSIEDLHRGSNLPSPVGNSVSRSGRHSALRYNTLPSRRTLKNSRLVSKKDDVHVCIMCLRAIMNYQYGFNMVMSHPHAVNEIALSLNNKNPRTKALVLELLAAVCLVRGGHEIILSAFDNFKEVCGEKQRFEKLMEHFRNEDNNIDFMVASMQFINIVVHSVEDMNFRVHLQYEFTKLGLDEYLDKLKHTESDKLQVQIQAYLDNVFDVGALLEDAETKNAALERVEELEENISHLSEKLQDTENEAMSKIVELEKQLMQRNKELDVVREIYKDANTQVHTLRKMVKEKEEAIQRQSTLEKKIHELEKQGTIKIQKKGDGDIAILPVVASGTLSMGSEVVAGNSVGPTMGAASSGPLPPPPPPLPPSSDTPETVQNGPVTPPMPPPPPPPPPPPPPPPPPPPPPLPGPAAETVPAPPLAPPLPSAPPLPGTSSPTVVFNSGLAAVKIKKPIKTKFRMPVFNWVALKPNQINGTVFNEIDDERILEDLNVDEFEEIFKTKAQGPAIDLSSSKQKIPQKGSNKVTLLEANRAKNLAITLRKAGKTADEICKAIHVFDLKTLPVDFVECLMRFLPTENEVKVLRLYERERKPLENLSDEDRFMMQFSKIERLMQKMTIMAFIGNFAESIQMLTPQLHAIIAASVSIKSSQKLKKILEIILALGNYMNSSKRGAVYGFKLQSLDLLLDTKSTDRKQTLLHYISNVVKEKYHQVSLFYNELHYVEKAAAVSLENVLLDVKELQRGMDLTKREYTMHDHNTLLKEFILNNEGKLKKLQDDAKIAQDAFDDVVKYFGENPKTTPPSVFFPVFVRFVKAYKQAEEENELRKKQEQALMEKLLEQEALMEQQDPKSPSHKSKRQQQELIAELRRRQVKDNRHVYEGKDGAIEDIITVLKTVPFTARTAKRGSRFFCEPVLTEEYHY
# UniProt O94905, sequence (O94905 whole entry, looked up): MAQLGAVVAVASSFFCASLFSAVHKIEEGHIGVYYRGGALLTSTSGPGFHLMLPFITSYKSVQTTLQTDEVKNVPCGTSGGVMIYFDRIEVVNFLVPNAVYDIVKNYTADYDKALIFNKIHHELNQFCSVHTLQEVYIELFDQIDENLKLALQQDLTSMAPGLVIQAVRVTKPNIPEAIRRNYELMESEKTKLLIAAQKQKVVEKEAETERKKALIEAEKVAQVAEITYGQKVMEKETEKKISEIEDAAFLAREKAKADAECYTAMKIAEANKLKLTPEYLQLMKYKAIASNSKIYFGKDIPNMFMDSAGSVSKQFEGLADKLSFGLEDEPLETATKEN
# UniProt Q9UPW0, sequence (Q9UPW0 whole entry, looked up): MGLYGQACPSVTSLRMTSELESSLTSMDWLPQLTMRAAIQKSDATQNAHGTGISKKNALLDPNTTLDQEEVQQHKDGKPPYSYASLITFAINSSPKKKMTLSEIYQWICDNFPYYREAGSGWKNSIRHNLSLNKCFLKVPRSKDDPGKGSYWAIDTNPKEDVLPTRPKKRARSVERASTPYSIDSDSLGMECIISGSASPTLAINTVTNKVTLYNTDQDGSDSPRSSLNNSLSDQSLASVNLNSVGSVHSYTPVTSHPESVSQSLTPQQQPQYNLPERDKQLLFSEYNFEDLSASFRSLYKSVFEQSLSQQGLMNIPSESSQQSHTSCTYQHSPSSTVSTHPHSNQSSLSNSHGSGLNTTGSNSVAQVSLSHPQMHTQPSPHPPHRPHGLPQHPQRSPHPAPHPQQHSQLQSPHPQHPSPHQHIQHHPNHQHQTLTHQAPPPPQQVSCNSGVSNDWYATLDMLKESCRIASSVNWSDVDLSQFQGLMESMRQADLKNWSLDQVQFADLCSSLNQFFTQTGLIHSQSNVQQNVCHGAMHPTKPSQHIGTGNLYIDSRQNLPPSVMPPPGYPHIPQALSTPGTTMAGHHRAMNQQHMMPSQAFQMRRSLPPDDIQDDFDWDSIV
# UniProt Q9NPA0, sequence (Q9NPA0 whole entry, looked up): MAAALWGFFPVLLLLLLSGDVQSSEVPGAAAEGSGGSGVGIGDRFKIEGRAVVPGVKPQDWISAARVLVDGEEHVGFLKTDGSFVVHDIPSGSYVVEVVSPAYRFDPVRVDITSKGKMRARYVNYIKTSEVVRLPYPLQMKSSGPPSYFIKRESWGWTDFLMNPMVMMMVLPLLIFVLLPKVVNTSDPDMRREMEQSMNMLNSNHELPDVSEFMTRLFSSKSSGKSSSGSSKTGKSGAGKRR
# UniProt Q13011, sequence (Q13011 whole entry, looked up): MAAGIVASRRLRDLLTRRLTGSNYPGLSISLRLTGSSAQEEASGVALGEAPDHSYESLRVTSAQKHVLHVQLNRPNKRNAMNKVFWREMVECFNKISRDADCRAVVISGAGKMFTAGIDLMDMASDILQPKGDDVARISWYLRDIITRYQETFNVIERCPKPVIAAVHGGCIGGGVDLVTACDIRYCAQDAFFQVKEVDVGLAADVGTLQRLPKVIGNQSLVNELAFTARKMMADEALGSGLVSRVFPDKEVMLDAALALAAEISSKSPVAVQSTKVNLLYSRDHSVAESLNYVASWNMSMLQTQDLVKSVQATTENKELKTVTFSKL
# UniProt Q9NZC3, sequence (Q9NZC3 whole entry, looked up): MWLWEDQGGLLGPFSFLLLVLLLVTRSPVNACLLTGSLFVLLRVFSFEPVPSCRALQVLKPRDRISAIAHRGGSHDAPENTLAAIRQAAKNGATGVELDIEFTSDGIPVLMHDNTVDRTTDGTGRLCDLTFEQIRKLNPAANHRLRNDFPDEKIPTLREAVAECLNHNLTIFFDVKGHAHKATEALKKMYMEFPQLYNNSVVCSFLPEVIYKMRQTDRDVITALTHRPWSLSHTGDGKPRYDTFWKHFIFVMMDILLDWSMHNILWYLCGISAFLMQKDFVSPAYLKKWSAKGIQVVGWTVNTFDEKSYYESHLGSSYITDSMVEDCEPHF
# UniProt P62942, sequence (P62942 whole entry, looked up): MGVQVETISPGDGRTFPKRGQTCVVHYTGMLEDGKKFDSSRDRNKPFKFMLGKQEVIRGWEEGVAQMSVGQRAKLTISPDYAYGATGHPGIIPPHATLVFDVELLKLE
Target,log2 fold change [1],log2 fold change [2],log2 fold change [3],log2 fold change [4],log2 fold change [5],log2 fold change [6],log2 fold change [7],log2 fold change [8],log2 fold change [9],log2 fold change [10]
ESRRA (UniProt P11474),0.065,0.171,-0.037,0.06,-0.131,-0.033,-0.112,-0.018,0.2,0.029
ECH1 (UniProt Q13011),-0.041,-0.049,-0.022,0.002,-0.022,0.499 (active),0.232,-0.009,0.017,-0.007
ERBIN isoform 8 (UniProt Q96RT1),0,-0.002,-0.008,0.044,-0.032,-0.001,-0.034,0.007,0.023,-0.034
FOXK1 (UniProt P85037),0.014,-0.029,0.038,0.013,-0.057,-0.011,0.007,-0.036,0.013,-0.014
FPGT (UniProt O14772),0.031,-0.005,-0.003,0.011,0.023,-0.002,-0.108,0.006,-0.013,0.023
FNBP1L (UniProt Q5T0N5),0.015,-0.018,0.013,0.031,0.044,0.066,0,-0.012,-0.061,-0.016
ENO2 (UniProt P09104),0.013,0.013,0.03,-0.037,0.056,-0.091,0.024,0.005,-0.02,-0.036
FBXO30 (UniProt Q8TB52),0.006,-0.064,-0.031,0.014,-0.038,-0.008,0.042,-0.014,-0.007,-0.018
FAT2 (UniProt Q9NYQ8),0.215,-0.092,-0.311,0.038,-0.076,-0.135,-0.147,-0.007,0.01,-0.016
FAM83D (UniProt Q9H4H8),0.033,0.013,-0.049,0.006,0,-0.009,-0.003,-0.005,-0.004,0.019
FASTKD5 (UniProt Q7L8L6),0.061,0.019,-0.054,0.023,0.013,-0.014,-0.066,-0.047,0.013,-0.019
FLAD1 (UniProt Q8NFF5),0.001,-0.108,-0.047,-0.054,-0.035,0.012,0.045,-0.028,-0.027,0.001
FBXO38 (UniProt Q6PIJ6),0.102,0.041,0.013,-0.047,-0.041,0.06,0.077,-0.06,0.021,-0.052
ERLIN2 (UniProt O94905),-0.028,0.051,-0.1,-0.002,-0.047,-0.019,-0.031,-0.039,0.006,-0.013
FYB1 isoform 3 (UniProt O15117),-0.019,-0.043,-0.003,-0.073,0.009,0.015,-0.025,-0.012,0.028,0.024
FASTKD2 (UniProt Q9NYY8),0.028,0.041,-0.005,0.03,0.019,-0.007,-0.018,0.013,0.002,0.016
GAA (UniProt P10253),0.077,0.046,0.054,-0.041,-0.005,0.006,-0.208,0.007,0.092,0.025

Target,log2 fold change [1],log2 fold change [2],log2 fold change [3],log2 fold change [4],log2 fold change [5],log2 fold change [6],log2 fold change [7],log2 fold change [8],log2 fold change [9],log2 fold change [10]
EMC7 (UniProt Q9NPA0),0.023,-0.011,-0.009,-0.02,-0.044,-0.011,-0.052,-0.002,0.011,0.02
FOXJ3 (UniProt Q9UPW0),0.018,0.085,-0.015,-0.001,0.014,0.032,-0.01,-0.035,-0.013,-0.025
FKBP1A (UniProt P62942),-0.024,0.063,0.015,-0.061,0,0.024,0.091,-0.044,0.062,0.071
ERLIN1 (UniProt O75477),-0.031,0.123,-0.17,0.072,-0.038,0.015,-0.02,-0.015,-0.046,-0.071
EWSR1 (UniProt H7BY36),–,-0.711,–,-0.346,0.111,-0.208,-0.428,-0.011,-0.035,-0.074
GBA2 (UniProt Q9HCG7),-0.088,–,0.063,–,0.035,-0.055,–,0.007,0.041,0.01
"EPB41, A0A2R8Y783",–,-0.136,–,0.09,-0.058,–,0.017,-0.001,0.346,–
FMNL2 isoform 3 (UniProt Q96PY5),-0.02,–,-0.064,–,–,0.083,–,–,–,-0.092
EHHADH (UniProt Q08426),-0.05,–,0.08,–,-0.029,0.007,–,0.045,-0.106,-0.09
ETFRF1 (UniProt Q6IPR1),-0.032,-0.008,-0.048,0.083,-0.064,-0.038,-0.063,–,–,-0.002
GDE1 (UniProt Q9NZC3),0.042,–,0.02,–,-0.032,0.097,–,0.05,0.027,-0.01
EIF2AK3 (UniProt Q9NZJ5),-0.014,–,0.015,–,–,-0.049,–,–,–,-0.044
FAT1 (UniProt Q14517),-0.004,–,0.006,–,–,0.126,–,-0.119,0.128,-0.053
DYRK1A isoform 2 (UniProt Q13627),-0.064,–,-0.476,–,0.247,0.069,–,–,–,-0.595
FCHO1 (UniProt O14526),0.062,0.034,0.045,-0.055,0.024,0.065,-0.064,-0.044,-0.022,-0.021
DST isoform 3 (UniProt Q03001),0.005,–,0.181,–,-0.085,–,–,-0.034,-0.043,–
